Source: PubChem
The list is not random: actives were taken first. Their share in the collection is about 3.7%.
Bead autofluor – counter-screen for toxin protease inhibitors: compound fluorescence. compound autofluorescence counterscreen, microsphere flow cytometry; hits give high values. fluorescence intensity (concentration not given with the values). 360,000 compounds, 3.1% hits. AID 624483; in the data active means fluorescence intensity above about 16000; inconclusive means no clear call, values can overlap the other calls
Anthrax LF prot – inhibitors of Bacillus anthracis lethal factor protease; multiplex microsphere protease cleavage assay, LF; inhibition, % at 10 µM; 360,000 compounds, 0.12% hits; P15917
BoNT-F LC inh – blocks Botulinum neurotoxin F light chain protease; Multiplex microsphere protease cleavage assay, flow cytometry; inhibition, % at 10 µM; 360,000 compounds, 0.22% hits; AID 588497; in the data active means inhibition above about 35%, passing the limit was not always enough; inconclusive means no clear call, values can overlap the other calls
MazEF act – increases E. coli MazEF RNase cleavage of RNA; P0AE70; FAM/BHQ RNA-DNA oligo cleavage fluorescence, 5 h; activation, % at 20 µM; 350,000 compounds, 0.32% hits; AID 504720; in the data active means activation above about 50%
BoNT A protease – BoNT A light chain protease inhibition; multiplex microsphere protease substrate cleavage, flow cytometry; inhibition, % at 10 µM; 360,000 compounds, 0.17% hits; AID 588499
BoNTA LC inh 1 – inhibitors of Botulinum neurotoxin A light chain protease; shares compounds with BoNT-F LC inh; multiplex microsphere protease assay, flow cytometry; inhibition, % at 10 µM; 720 compounds, 3% hits; AID 602139; in the data active means inhibition above about 32%
BoNT-F LC CP1 – inhibitors of Botulinum neurotoxin F light chain protease; shares compounds with BoNT-F LC inh; multiplex microsphere protease cleavage assay, flow cytometry; inhibition, % at 10 µM; 720 tested, under 10 active; AID 602140; call rule not given here
LF protease CP1 – Bacillus anthracis lethal factor protease inhibition. AID 602142. inhibition, % at 10 µM. 720 tested, under 10 active. shares compounds with BoNT-F LC inh. multiplex microsphere protease cleavage assay, LF; call rule not given here
Each line names hits and unclear results; the compound was inactive in the other large screens (follow-up assays come after a bar, where shown). Unless noted, no stated cut-off is given here; in the data, active means inhibition above about 30%; inconclusive means no clear call, values can overlap the other calls; inactive means below that.

COc1ccc(-c2ncc3ccccn23)cc1OC	none | BoNTA LC inh 1 inactive | BoNT-F LC CP1 inactive | LF protease CP1 inactive
CC1(C)CC(=O)C(C(c2ccc(F)cc2)C2C(=O)CC(C)(C)CC2=O)C(=O)C1	none
CCN(Cc1ccccc1)C(c1cc2ccc(C)cc2[nH]c1=O)c1nnnn1CCOC (centres undefined)	Bead autofluor inconclusive, Anthrax LF prot inconclusive, BoNT A protease inconclusive | BoNTA LC inh 1 inactive | BoNT-F LC CP1 inactive | LF protease CP1 inactive
Cc1nc2ccc(NC(=O)COc3cccc(F)c3)cc2s1	BoNT-F LC inh 38 | BoNTA LC inh 1 inactive | BoNT-F LC CP1 inactive | LF protease CP1 inactive
CCc1nnc(NC(=O)COc2ccccc2[N+](=O)[O-])s1	Anthrax LF prot 30, BoNT-F LC inh inconclusive | BoNTA LC inh 1 inactive | BoNT-F LC CP1 inactive | LF protease CP1 inactive
CCCc1cc(=O)[nH]c(SCC(=O)N2CCc3ccccc32)n1	none
Cc1ccc(-c2nnc(-c3cccnc3)o2)cc1	BoNT-F LC inh 55.8 | BoNTA LC inh 1 inactive | BoNT-F LC CP1 inactive | LF protease CP1 inactive
CCOCCSc1nc2c(c(-c3cccs3)c1C#N)CC/C2=C/c1cccs1	Anthrax LF prot 35, BoNT A protease 77 | BoNTA LC inh 1 37 | BoNT-F LC CP1 inactive | LF protease CP1 inactive
CCCCN1C(=O)C(CC(=O)NCCCCc2ccccc2)CC(C(=O)N2CCCCCC2)=C1C (centres undefined)	none (no result: MazEF act)
Cc1ccc(C)c2nc(N3CCCC3)c(C#N)cc12	BoNT A protease 36 | BoNTA LC inh 1 inactive | BoNT-F LC CP1 inactive | LF protease CP1 inactive
CC(C)Cn1c(N)c(C(=O)CSc2nnc(-c3ccco3)n2C)c(=O)n(C)c1=O	none
CCC(=O)Nc1nc2cc(OC)ccc2s1	none
CCN(CC)C(=O)CSc1nc(Cc2ccccc2)nc2ccccc12	Anthrax LF prot 39.8, BoNT-F LC inh inconclusive | BoNTA LC inh 1 inactive | BoNT-F LC CP1 inactive | LF protease CP1 inactive
Cc1cn([C@H]2C[C@H](O)[C@@H](/C=C/C(=O)NCCc3ccc(S(N)(=O)=O)cc3)O2)c(=O)[nH]c1=O	none (no result: MazEF act)
COc1ccc2cc(C(c3nnnn3CCc3ccccc3)N3CCC(O)CC3)c(=O)[nH]c2c1 (centres undefined)	Bead autofluor 38811, BoNT-F LC inh active, BoNT A protease 30.5 | BoNTA LC inh 1 inactive | BoNT-F LC CP1 inactive | LF protease CP1 inactive
Cc1ccc2cc(C(c3nnnn3C(C)(C)C)N3CCCCCC3)c(=O)[nH]c2c1 (centres undefined)	none | BoNTA LC inh 1 inactive | BoNT-F LC CP1 inactive | LF protease CP1 inactive
Clc1ccc(-c2ncc3ccccn23)cc1	BoNT A protease 51.0 | BoNTA LC inh 1 inactive | BoNT-F LC CP1 inactive | LF protease CP1 inactive
COc1ccc(CN2C(=O)c3ccccc3C2c2nnnn2-c2c(C)cccc2C)cc1OC (centres undefined)	none (no result: MazEF act)
Cc1n[nH]c(C)c1CCNC(=O)C1CCC(=O)N(CCc2cccc(F)c2)C1 (centres undefined)	Bead autofluor inconclusive, BoNT-F LC inh 35 | BoNTA LC inh 1 inactive | BoNT-F LC CP1 inactive | LF protease CP1 inactive
O=C(NC1CC1)c1ccc2nc([C@@H]3O[C@H](CO)[C@H](O)[C@H](O)[C@H]3O)[nH]c2c1	none (no result: MazEF act)
CCCN1CCc2c(sc3nc(SC)n(-c4ccccc4)c(=O)c23)C1	BoNT A protease 33 | BoNTA LC inh 1 inactive | BoNT-F LC CP1 inactive | LF protease CP1 inactive
COc1ccc(S(=O)(=O)NC2CCCC2)c(OC)c1	none
CC1CCCCC1NC(=O)CSc1nnc(CC(=O)Nc2ccccc2F)n1C (centres undefined)	none
CC(C)NC(=O)c1cc2cc(Br)ccc2oc1=O	none
COc1ccc(OC)c(CN2CCN(C(=O)CCNC(=O)c3ccc(Br)cc3)CC2)c1	Bead autofluor inconclusive, BoNT A protease 33.7 | BoNTA LC inh 1 inactive | BoNT-F LC CP1 inactive | LF protease CP1 inactive
Cc1nn2c(c1-c1ccccc1)NC1=C(C(=O)CCC1)C2c1ccccc1 (centres undefined)	BoNT-F LC inh 35.7 | BoNTA LC inh 1 inactive | BoNT-F LC CP1 inactive | LF protease CP1 inactive
CCCS(=O)(=O)NC(=O)C1(C)CCCN(C(=O)/C=C/c2ccccc2)C1 (centres undefined)	none (no result: MazEF act)
C=CCn1cnc2c(oc3ccccc32)c1=O	Anthrax LF prot 35.1 | BoNTA LC inh 1 inactive | BoNT-F LC CP1 inactive | LF protease CP1 inactive
CC1CC(O)C2C3(C)CCCC2(COC3=O)C12CCC1(CCOC1=O)O2 (centres undefined)	none (no result: MazEF act)
C=CC[C@]12CCc3sccc3C1N(c1ccc(C(=O)OCC)cc1)C2=O (some centres undefined)	none
CCOc1ccc(NC(=O)c2ccc(Cl)c(NC(=O)c3ccco3)c2)cc1	BoNT-F LC inh 38 | BoNTA LC inh 1 inactive | BoNT-F LC CP1 inactive | LF protease CP1 inactive
